Bioassay records: PubChem BioAssay, National Center for Advancing Translational Sciences (NCATS)
The list is not random: actives were taken first. Their share in the collection is about 21%.
Giardia FBPA inh: blocks Giardia fructose-bisphosphate aldolase activity; purified Giardia FBPA; Potency, µM (titrated, usually from 59.6 µM), for the others: top-dose activity, negative = inhibition, most hits filed as inhibitors; 0.71% of 290,000 active; AID 2451; also: potency is read from the fitted curve at half-maximal effect; % is scaled to controls: 0 for no effect and ±100 for the full control effect; nearly all actives have a fitted effect of over 55% in size
Target sequence (A8B2U2 whole entry, looked up): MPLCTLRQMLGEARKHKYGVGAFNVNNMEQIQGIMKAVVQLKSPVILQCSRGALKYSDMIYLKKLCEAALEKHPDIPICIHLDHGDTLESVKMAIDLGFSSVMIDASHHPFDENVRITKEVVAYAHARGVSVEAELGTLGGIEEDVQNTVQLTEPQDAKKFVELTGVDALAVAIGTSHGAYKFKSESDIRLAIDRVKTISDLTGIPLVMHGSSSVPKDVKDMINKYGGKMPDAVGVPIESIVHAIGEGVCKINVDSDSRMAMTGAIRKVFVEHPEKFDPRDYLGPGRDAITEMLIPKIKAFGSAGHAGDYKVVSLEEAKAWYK
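Giardia FBPA (40 nM reagent) was preincubated 10 min at RT with compound (up to 57.5 uM final), then substrate plus GAPDH/TPI/NAD/arsenate coupling system with diaphorase/resazurin was added; resorufin fluorescence (525/598 nm) was read after 20 min.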
Pf growth 48h: P. falciparum growth inhibition at 48 hours (one generation); Potency, µM (titrated, usually from 28.7 µM), for inactives: at the top dose activity change, negative = inhibition, hits mostly inhibitors; P. falciparum luciferase growth in erythrocytes, 48 h; AID 504832; 5.9% of 310,000 active; also: potency is read from the fitted curve at half-maximal effect; % is scaled to controls: 0 for no effect and ±100 for the full control effect
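Erythrocytes infected with P. falciparum carrying an integrated firefly luciferase reporter (2% hematocrit, 0.1% parasitemia final) were exposed to compounds in RPMI 1640 with 0.5% Albumax at 37 C, 5% CO2. Growth inhibition was scored as reduced luminescence.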
Cycloheximide cs: affects cycloheximide protein synthesis inhibition readout, counter-screen; max response, %; 12% of 300,000 active; AID 2314; cell reporter, cycloheximide protein synthesis inhibition counterscreen; in the data active = max response mostly above about 13%, no sharp cut-off; inactive = mostly below about 14%; also: read at 38.3 µM for the half of the compounds with a filed dose; 0% is about no effect
NS1 function inh: blocks influenza NS1 protein function; Potency, µM (series often up to 46.1 µM), for inactives: at the top dose activity, positive = more growth; 0.4% of 270,000 active; calls by dose curve; also: potency is read from the fitted curve at half-maximal effect; actives are rising curves; nearly all actives have a fitted effect of over 50% in size
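Read-out: OD600 growth recovery of NS1-expressing budding yeast. Cells grown overnight at 30C in -URA glucose medium, washed, resuspended and diluted 1:100 in 2% galactose assay medium, pH 6.0. Same strain lacking NS1 served as positive control.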
Shiga inhibitor: blocks Shiga toxin action in Vero cells; inhibition, % at 38.7 µM; AID 2315; 9.2% of 290,000 active; Vero cells, Shiga toxin protein synthesis inhibition reporter; in the data active = inhibition mostly above about 28%, no sharp cut-off; inactive = mostly below about 43%; also: 0% is about no effect
Pf growth 96h: P. falciparum growth inhibition at 96 hour, primary screen for plastid delayed-death inhibitors; AID 504834; 6.9% of 320,000 active; Potency, µM (series often up to 28.7 µM), for inactives: top-dose activity change, negative = inhibition, hits mostly inhibitors; P. falciparum luciferase reporter growth, 96 h; also: potency is read from the fitted curve at half-maximal effect; % is scaled to controls: 0 for no effect and ±100 for the full control effect
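Compounds incubated with erythrocytes infected by luciferase-expressing P. falciparum (2% hematocrit, 0.05% parasitemia final) for 96 hours, 37 C in 5% CO2. Growth inhibition scored as decreased luciferase luminescence.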
Starred values were filed as active, the others as inactive; ? = inconclusive; nt = no result given; [ ] = remark or other dose. Unless noted, calls follow the shape of the dose curve; as a rule, active = well fitted curve in the direction sought with a large enough effect; inconclusive = small, poorly fitted or top-dose-only effect, or another doubt; inactive = no such curve, though single readings can be large; an effect the other way counts as inactive or inconclusive.

SMILES	Giardia FBPA inh	Pf growth 48h	Cycloheximide cs	NS1 function inh	Shiga inhibitor	Pf growth 96h
COc1ccc(OC)c(NC(=O)c2cc3c(=O)n4ccccc4nc3n2C)c1	8%	1%	15	nt	2	?
Cc1cc(C)n(CC(O)COc2ccccc2C(=O)Nc2ccccc2)n1 (centres undefined)	2%	1.9µM*	-3	-4%	-3	?
COc1ccc(C(=O)Nc2nc(C)c(C(C)=O)s2)cc1S(=O)(=O)N1CCOCC1	nt	-7%	nt	nt	nt	?
COc1cccc(NC(=O)COC(=O)CNS(=O)(=O)c2c(F)cccc2F)c1	-10%	6%	10	5%	-9	?
COC(=O)c1[nH]c2ccc(F)cc2c1NC(=O)CCN1CCN(Cc2ccc3c(c2)OCO3)CC1	3%	12µM*	-5	7%	-4	-1%
OC(COc1ccc(Cl)cc1Cl)Cn1ccnc1 (centres undefined)	0%	nt	13*	3%	17	-13%
OC(c1ccccc1)(c1ccc(Cl)cc1)C1CN2CCC1CC2 (centres undefined)	1%	?	-1	3%	-5	8.3µM*
O=C(CSCc1ccccc1Cl)NNC(=S)Nc1ccccc1	7%	55%	11*	18%	33	80%
COc1ccc(CCNc2ncnc3[nH]ncc23)cc1OC	6%	3%	8	8%	-9	15µM*
NC(=O)c1nsc(C(=O)N(Cc2cccnc2)C(C(=O)NC2CCCC2)c2ccc(F)cc2)c1N (centres undefined)	19%	?	-5	-1%	-5	12%
O=C(Nc1cccc(-c2csc(Nc3ccc(Cl)cc3)n2)c1)c1cc([N+](=O)[O-])cc(C(F)(F)F)c1	3%	1.7µM*	4	12%	4	2.1µM*
COc1ccc(NC(=O)CN(C)C(=O)c2sc3cc(Cl)ccc3c2Cl)cc1	nt	?	nt	nt	nt	-1%
O=C(COC(=O)c1cc(S(=O)(=O)N2CCCCC2)ccc1N1CCOCC1)NC1CCS(=O)(=O)C1 (centres undefined)	6%	?	1	nt	-8	-10%
COC(=O)C1=C(c2cccc(OCc3ccccc3)c2)C[C@@H]2CC[C@H]1N2C(=O)NCc1ccc(N(C)C)cc1	nt	8.3µM*	nt	nt	nt	?
Cc1ccc(NC(=O)c2ccco2)c(NC(=O)Cc2cccs2)c1	5%	12%	1	-2%	12	nt
O=S(=O)(c1cccc(C(F)(F)F)c1)N1CCN(C(=S)NCc2ccco2)CC1	0%	4.7µM*	-2	-7%	1	2.3µM*
COc1ccc(OCC(=O)NC2CCCCCCC2)cc1	5%	43%	27*	-15%	42*	-4%
CCc1sc(N(C(=O)Cc2ccccc2)c2ccccc2)nc1-c1ccccc1	-1%	13µM*	-4	4%	-11	nt
C/C(=N/Nc1nc(C)cc(=O)[nH]1)C(=O)O	nt	nt	nt	0%	nt	nt
CCN(CC)S(=O)(=O)c1cccc(C(=O)N[C@H](C(=O)OCC(=O)Nc2ccccc2)C(C)C)c1	-6%	23%	15*	-8%	16	nt
C[C@@H]([C@H](O)c1ccccc1)N(C)C(=S)Nc1ccccc1	-13%	11%	-1	10%	20	7%
COCCOC(=O)c1[nH]c2c(c1C)C(=O)CC(c1ccco1)C2 (centres undefined)	-1%	?	1	-41%	-4	38%
CCC(C)COC(=O)C(C#N)c1nc2ccccc2nc1N1CCCCC1 (centres undefined)	-11%	?	-3	-90%	-22	-99%
O=C(COc1ccc(Br)cc1Cl)NC(=O)Nc1ccc2c(c1)OCCO2	-1%	68%	36*	nt	63*	34%[5.75 µM]
Cc1cccc(N(C)S(=O)(=O)c2c(C)[nH]c(C)c2C(=O)N2CCCC2)c1	10%	2%	-1	-8%	-2	0%
SMILES	Giardia FBPA inh	Pf growth 48h	Cycloheximide cs	NS1 function inh	Shiga inhibitor	Pf growth 96h
O=C(COc1ccccc1Br)NCc1ccccn1	2%	nt	29*	-7%	64*	?
COC(=O)c1cc2sccc2n1CC(=O)Nc1cccc(SC)c1	-9%	-14%	-2	13%	-5	3.3µM*
COc1ccc(OC)c(C(c2nnnn2CCc2ccccc2)N2CCN(c3ccccc3)CC2)c1 (centres undefined)	-6%	9.3µM*	-2	-1%	1	nt
O=C(NCCC1CCCC1)c1cccs1	5%	87%	40*	-55%	45*	-24%
COc1ccc(CCNc2ccncn2)cc1OC	-10%	nt	-1	1%	-14	-23%
O=C(O)C1=CC2c3ccccc3C1c1ccccc12	7%	6%	-2	-3%	-14	10µM*
CCCCN1C(=O)C(O)=C(C(C)=O)C1c1ccc(OC)cc1OC (centres undefined)	-24%	51%	-3	15%	-17	92%
COCCNC(=S)N/N=C/c1ccc(OCc2ccc(C(=O)OC)cc2)c(OC)c1	5%	22%	-1	-3%	4	36%
Nc1cc(=O)[nH]c(SCC(=O)c2ccc(O)cc2O)n1	-12%	40%	-3	2%	-14	47%
CCC(=O)Nc1sc2c(c1C#N)CC(C)(C)NC2(C)C	-1%	6%	-4	-25%	-9	4%
O=C(NC1CCOc2ccccc21)C1CCCC1 (centres undefined)	3%	11%	-3	9%	-5	18%
CCC(CC)COC(=O)C(C#N)c1nc2ccccc2nc1N1CCN(CC)CC1 (centres undefined)	-3%	10µM*	1	-5%	-30	46%
CCOCCc1nnc(NC(=O)c2cccc(F)c2)s1	3%	82%	20*	-32%	41*	nt
Cc1sc2ncnc(NCc3ccco3)c2c1C	-9%	-5%	-3	-5%	6	9.3µM*
COc1ccc2oc(=O)cc(CN(C)Cc3ccccc3)c2c1	2%	?	-4	-9%	-5	?
S=C1NC2(CCCCC2)Nc2ccccc21	-9%	-17%	16*	7%	33	17%
CC1CCC(NC(=O)C2CC(=O)N(c3ccc(Cl)cc3)C2)CC1 (centres undefined)	nt	14%	-3	13%	-4	?
COC(=O)C1=C(c2cccc(OCc3ccccc3)c2)C[C@@H]2CC[C@H]1N2C(=O)NCc1cccc(OC)c1	nt	10µM*	nt	nt	nt	4.1µM*
